# Sampled rows, rich in hits. Any-hit rate of the full collection: about 11%.
# Pf growth 96h – P. falciparum growth inhibition at 96 hour, primary screen for plastid delayed-death inhibitors | Potency, µM (highest dose often 28.7 µM), hits mostly inhibitors | hit rate 6.9% among 320,000 | AID 504834 | P. falciparum luciferase reporter growth, 96 h
#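 Erythrocytes infected with luciferase-expressing P. falciparum were dispensed at 2% hematocrit and 0.05% parasitemia (final), then incubated with compounds 96 hours at 37 C in 5% CO2. Luminescence after detection reagent addition reported growth.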
# NS1 inh – inhibitors of influenza NS1 protein function | hit rate 0.4% among 270,000 | Potency, µM (titrated, usually from 46.1 µM) | AID 2326; calls by dose curve; also: actives are rising curves; nearly all actives have a fitted effect of over 50% in size
#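 OD600 was taken as the measure of yeast growth restored by compound in an NS1-expressing S. cerevisiae strain. Cells had been washed out of glucose medium and diluted 1:100 into galactose -URA medium, pH 6.0.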
# Pf growth 48h – inhibits P. falciparum growth in the first generation, 48 h | P. falciparum luciferase growth in erythrocytes, 48 h | Potency, µM (titrated, usually from 28.7 µM), actives largely listed as inhibitors | hit rate 5.9% among 310,000
#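 Here the parasites carry a stable luciferase gene and grow inside erythrocytes in Albumax-based RPMI medium with compound for one erythrocytic cycle. Activity is scored as loss of luminescent signal.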
# VACV mCherry inh – inhibitors of vaccinia virus infection (mCherry reporter signal). Vaccinia virus mCherry reporter infection, fluorescence. Potency, µM (highest dose often 36.5 µM), actives largely listed as inhibitors. hit rate 0.63% among 310,000; calls by dose curve; tested in A549 cells; also: nearly all actives have a fitted effect of over 35% in size
# HCV inh – inhibitors of hepatitis C virus infection; Huh7.5.1 HCVcc-Cre infection, luciferase reporter, 44 h; Potency, µM (top dose mostly 41.8 µM), most hits filed as inhibitors; hit rate 3.4% among 340,000
#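 Whole-lifecycle infectious HCVcc-Cre system; cells 1,000/well, compound then virus (~0.5 moi) added 4 h after plating, 44 h culture. Luciferase read 15 sec following 15 min substrate incubation, room temp.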
# VACV Venus inh – inhibitors of vaccinia virus (Venus reporter) | Vaccinia virus Venus reporter expression, fluorescence | Potency, µM (highest dose often 36.5 µM), hits mostly inhibitors | hit rate 0.46% among 330,000; calls by dose curve; tested in A549 cells; also: nearly all actives have a fitted effect of over 30% in size
# Numbers stand for hits; – = inactive; ? = inconclusive; · = no result given; [ ] = another dose, or the depositor's remark. Unless noted, calls follow the shape of the dose curve; as a rule, active = well fitted inhibition curve with a large enough effect; inconclusive = small, poorly fitted or top-dose-only effect, or another doubt; inactive = no such curve, though single readings can be large or run the other way.
SMILES,Pf growth 96h,NS1 inh,Pf growth 48h,VACV mCherry inh,HCV inh,VACV Venus inh
COc1ccc(S(=O)(=O)N2CCOC23CCN(S(=O)(=O)c2cccs2)CC3)cc1,?,·,?,–,–,–
CSCCC(NC(=O)COc1ccccc1)C(=O)N1CCCC(C(F)(F)F)C1 (configuration not stated),–,·,?,–,–,–
CCOc1ccc(OCC)c(NC(=O)CC(C)n2nc(C)cc2C)c1 (configuration not stated),·,·,·,–,·,–
CC12CCC(C(=O)N(CSC(=S)N/N=C\c3ccccc3)C1=O)C2(C)C (configuration not stated),?,?,?,–,–,–
Cc1nc(NC2=NCN(C3CCCCC3C)CN2)nc2ccccc12 (configuration not stated),?,–,13.1µM,·,–,·
Oc1ccccc1CN(CCc1ccccc1)Cc1ccccc1,?,–,?,·,–,·
CCN(CC)S(=O)(=O)c1cc(C(=O)Nc2ccc(Cl)cn2)ccc1C,·,–,–,·,15.8µM,?
COc1ccccc1C(=O)C1CCCN(C(=O)c2cccnc2SC)C1 (configuration not stated),–,–,5.2µM,?,–,–
CCCCN(CC)CCCNC(=O)c1cn(-c2ccc(OC)cc2)c(=O)c2ccccc12,7.4µM,–,–,·,–,·
Cc1nn(-c2ccccn2)c2c1C(c1ccccc1Cl)C1=C(N2)c2ccccc2C1=O (configuration not stated),12µM,–,?,–,?,–
O=[N+]([O-])c1ccc(Sc2nc3ccccc3o2)c([N+](=O)[O-])c1,?,–,·,?,·,?
Cc1nc(-c2ccncc2)nc(NCCNc2ncccc2C(F)(F)F)c1Cl,?,–,10µM,·,?,·
O=C(Nc1ccc(-n2ccc(C(F)(F)F)n2)cc1)Nc1cccc(Cl)c1,?,–,?,·,·,·
COc1ccc(OC(=O)c2c(C)nn(-c3ccccc3)c2C)cc1,–,–,–,–,–,–
Cc1cccc(Nc2nnc(-c3ccc(C)c(S(=O)(=O)N4CCCCC4)c3)c3ccccc23)c1,·,·,·,–,·,–
CNC(=O)c1cc(S(=O)(=O)Nc2ccc(C)cc2C)ccc1C,–,–,–,–,·,–
CCOC(=O)c1c(C)n(C)c2ccc(OCC(O)CNCCc3ccccc3)cc12 (configuration not stated),4.7µM,–,?,·,13µM,·
CCn1c(SCc2ccccc2)nnc1C1CCN(S(=O)(=O)c2ccc(OC)cc2)CC1,?,–,?,?,–,?
CCOC(=O)C1CCCN(Cc2nc(C3CC3)no2)C1 (configuration not stated),–,–,–,–,–,–
Cc1cc(C(=O)NC2CCCc3c2cnn3-c2cccc(C)c2C)no1 (configuration not stated),?,–,–,?,11µM,–
C=CCn1c(SCc2c(C)noc2C)nc2sc(C)c(C)c2c1=O,9.3µM,–,·,–,–,?
O=c1[nH]c(C2CCN(S(=O)(=O)/C=C/c3ccccc3)CC2)nc2c1nnn2Cc1ccccc1,–,–,4.7µM,–,–,–
O=C1NC2C(=CC(O)C(O)C2O)c2cc3c(c(O)c21)OCO3 (configuration not stated),·,·,·,8.9µM,0.25µM,0.1µM
CCN(C1CCCCC1)S(=O)(=O)c1ccc(C(=O)O)cc1,·,–,–,–,–,–
CCO[C@H]1OC(C(=O)N2CCN(Cc3ccc4c(c3)OCO4)CC2)=C[C@@H](C)[C@@H]1CCCO,–,–,–,–,–,–
SMILES,Pf growth 96h,NS1 inh,Pf growth 48h,VACV mCherry inh,HCV inh,VACV Venus inh
CC(C)c1ccc(NC(=O)C2CCCN(S(=O)(=O)c3ccc4c(c3)C(C)(C)C(=O)N4C)C2)cc1 (configuration not stated),?,?,?,–,13µM,–
O=C1N(c2ccccc2C(F)(F)F)OC1(Cc1ccccc1)c1ccccc1 (configuration not stated),?,·,1µM,?,–,?
CCc1cc(C(=O)O)c(NC(=O)/C=C/c2ccc(OC)c(OC)c2)s1,?,–,?,–,–,–
Cc1ccn2c(NC(=O)C(C)(C)Oc3ccc(Cl)cc3)c(-c3cccs3)nc2c1,12µM,–,–,–,?,–
CCCCCn1ccc(=N)cc1,1.5µM,–,4.1µM,·,6.3µM,?
C/C(N)=C(/C#N)C(=O)CSc1nc2ccccc2c(=O)n1CCCOC(C)C,?,–,?,–,–,–

# Source: PubChem (National Center for Advancing Translational Sciences (NCATS))
